Measured values as given in the supplement of paper PMC10849652.
Of roughly 7,900 targets only a part is listed; those with a hit were picked by preference. About 0.6% of all pairs of compound and target were hits. Unmarked numbers belong to inactive results.

Columns and labels:
Assay in all cases: log2 fold change, soluble protein after heating vs DMSO (PISA); higher = thermal stabilisation; K562 cells, 10 uM, 30 min; active = over 0.2 and 3.5 SD of the protein, either way, in both replicates (recomputed)
[1] = compound: CC[C@@H]1C(=O)N(C)c2cnc(Nc3ccc(C(=O)NC4CCN(C)CC4)cc3OC)nc2N1C1CCCC1
Summary of the method: (§1)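 K562 cells at 2×10^6 cells/mL were exposed to 10 μM compound for 30 min, then aliquots were heated for 3 min across 48°C-58°C, pooled, and extracted in PBS containing 0.5% NP-40 at 4°C. The supernatant after 21,000xg for 90 min was taken as soluble protein and measured by TMTpro 16plex LC-MS/MS with channel sums equalised. Thermal stability is reported relative to control samples, with values from duplicates. Fold changes are given on a log2 scale.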

volasertib = compound: CC[C@@H]1C(=O)N(C)c2cnc(Nc3ccc(C(=O)N[C@H]4CC[C@H](N5CCN(CC6CC6)CC5)CC4)cc3OC)nc2N1C(C)C [volasertib]
Summary of the method: as §1

epoxomicin = compound: CC[C@H](C)[C@@H](C(=O)N[C@@H]([C@@H](C)O)C(=O)N[C@@H](CC(C)C)C(=O)[C@]1(CO1)C)NC(=O)[C@H]([C@@H](C)CC)N(C)C(=O)C [epoxomicin]
Summary of the method: as §1

[2] = compound: CCn1c(C(=O)N(C2CC2)C2CC2)cc2c3c(ncn3C)c(Nc3cc(C)n(C)n3)nc21
Summary of the method: as §1

[3] = compound: CCn1cc(-c2ccnc3[nH]c(-c4cccc(CN(C)C)c4)cc23)c(-c2ccc(NC(=O)N(C)C)cc2)n1
Summary of the method: as §1

[4] = compound: CN(C)CC(=O)Nc1ccc2[nH]c(=O)c3ccccc3c2c1
Summary of the method: as §1

rosiglitazone = compound: CN(CCOC1=CC=C(C=C1)C[C@H]2C(=O)NC(=O)S2)C3=CC=CC=N3 (racemic) [rosiglitazone]
Summary of the method: as §1

[5] = compound: CN1C2=C(C3=C1C(=O)N(N=C3)CC4=CC(=CC=C4)N)SC(=C2)S(=O)C
Summary of the method: as §1

[6] = compound: CN1CCC(CNc2ccc3ncc(-c4cccc(OC(F)(F)F)c4)n3n2)CC1
Summary of the method: as §1

saracatinib = compound: CN1CCN(CCOc2cc(OC3CCOCC3)c3c(Nc4c(Cl)ccc5c4OCO5)ncnc3c2)CC1 [saracatinib]
Summary of the method: as §1

sotrastaurin = compound: CN1CCN(c2nc(C3=C(c4c[nH]c5ccccc45)C(=O)NC3=O)c3ccccc3n2)CC1 [sotrastaurin]
Summary of the method: as §1

alvocidib = compound: CN1CC[C@H](c2c(O)cc(O)c3c(=O)cc(-c4ccccc4Cl)oc23)[C@H](O)C1 [alvocidib]
Summary of the method: as §1

Tubastatin A = compound: CN1CCc2c(c3ccccc3n2Cc2ccc(C(=O)NO)cc2)C1 [Tubastatin A]
Summary of the method: as §1

[7] = compound: CNC(=O)C1=CC=CC=C1NC2=NC(=NC=C2Cl)NC3=C(C=C(C=C3)N4CCOCC4)OC
Summary of the method: as §1

defactinib = compound: CNC(=O)c1ccc(Nc2ncc(C(F)(F)F)c(NCc3nccnc3N(C)S(C)(=O)=O)n2)cc1 [defactinib]
Summary of the method: as §1

rucaparib = compound: CNCc1ccc(-c2[nH]c3cc(F)cc4c3c2CCNC4=O)cc1 [rucaparib]
Summary of the method: as §1

[8] = compound: CNc1nc(-c2ccc3c(N)n[nH]c3c2)cc(N2C[C@@H](C(=O)NC3CCCCC3)CC[C@H]2C)n1
Summary of the method: as §1

encorafenib = compound: COC(=O)N[C@@H](C)CNc1nccc(-c2cn(C(C)C)nc2-c2cc(Cl)cc(NS(C)(=O)=O)c2F)n1 [encorafenib]
Summary of the method: as §1

[9] = compound: COC(=O)[C@H](CCSC)NC(=O)C1=C(C=C(C=C1)NC[C@H](CS)N)C2=CC=CC=C2
Summary of the method: as §1

[10] = compound: CC[C@H](C)N1C=C(C2=C(C=C(C=C21)C3=CN=C(C=C3)N4CCNCC4)C(=O)NCC5=C(C=C(NC5=O)C)C)C
Summary of the method: as §1

Chain of UniProt Q9BSQ5 (Q9BSQ5 whole entry, looked up): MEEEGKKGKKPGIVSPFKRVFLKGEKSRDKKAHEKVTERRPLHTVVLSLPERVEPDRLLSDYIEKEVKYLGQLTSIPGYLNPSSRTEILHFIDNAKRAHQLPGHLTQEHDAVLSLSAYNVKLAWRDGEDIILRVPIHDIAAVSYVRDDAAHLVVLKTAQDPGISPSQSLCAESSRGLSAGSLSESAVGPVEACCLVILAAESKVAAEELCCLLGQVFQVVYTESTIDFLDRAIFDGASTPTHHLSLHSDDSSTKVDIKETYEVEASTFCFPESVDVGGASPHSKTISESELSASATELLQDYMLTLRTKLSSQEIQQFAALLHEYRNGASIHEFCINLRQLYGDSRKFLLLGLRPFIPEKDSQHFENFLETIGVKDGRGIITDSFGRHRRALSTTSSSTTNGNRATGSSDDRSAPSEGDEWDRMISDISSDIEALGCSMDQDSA
Chain of UniProt A8MTT3 (A8MTT3 whole entry, looked up): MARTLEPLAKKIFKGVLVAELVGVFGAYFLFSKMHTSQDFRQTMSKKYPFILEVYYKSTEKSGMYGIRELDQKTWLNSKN
Chain of UniProt Q86X95 (Q86X95 whole entry, looked up): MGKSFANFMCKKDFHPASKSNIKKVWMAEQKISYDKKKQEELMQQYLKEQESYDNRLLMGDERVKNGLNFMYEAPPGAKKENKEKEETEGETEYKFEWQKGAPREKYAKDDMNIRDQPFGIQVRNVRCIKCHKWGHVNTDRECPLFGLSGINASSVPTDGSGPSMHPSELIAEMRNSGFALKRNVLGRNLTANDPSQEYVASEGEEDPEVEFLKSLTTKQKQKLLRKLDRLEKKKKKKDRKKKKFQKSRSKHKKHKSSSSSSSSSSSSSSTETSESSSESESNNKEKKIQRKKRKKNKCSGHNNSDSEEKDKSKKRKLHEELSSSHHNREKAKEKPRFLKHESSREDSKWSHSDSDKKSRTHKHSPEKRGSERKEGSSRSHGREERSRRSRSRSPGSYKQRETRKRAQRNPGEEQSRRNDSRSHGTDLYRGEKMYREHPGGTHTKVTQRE
Chain of UniProt Q2TAC2 (Q2TAC2 whole entry, looked up): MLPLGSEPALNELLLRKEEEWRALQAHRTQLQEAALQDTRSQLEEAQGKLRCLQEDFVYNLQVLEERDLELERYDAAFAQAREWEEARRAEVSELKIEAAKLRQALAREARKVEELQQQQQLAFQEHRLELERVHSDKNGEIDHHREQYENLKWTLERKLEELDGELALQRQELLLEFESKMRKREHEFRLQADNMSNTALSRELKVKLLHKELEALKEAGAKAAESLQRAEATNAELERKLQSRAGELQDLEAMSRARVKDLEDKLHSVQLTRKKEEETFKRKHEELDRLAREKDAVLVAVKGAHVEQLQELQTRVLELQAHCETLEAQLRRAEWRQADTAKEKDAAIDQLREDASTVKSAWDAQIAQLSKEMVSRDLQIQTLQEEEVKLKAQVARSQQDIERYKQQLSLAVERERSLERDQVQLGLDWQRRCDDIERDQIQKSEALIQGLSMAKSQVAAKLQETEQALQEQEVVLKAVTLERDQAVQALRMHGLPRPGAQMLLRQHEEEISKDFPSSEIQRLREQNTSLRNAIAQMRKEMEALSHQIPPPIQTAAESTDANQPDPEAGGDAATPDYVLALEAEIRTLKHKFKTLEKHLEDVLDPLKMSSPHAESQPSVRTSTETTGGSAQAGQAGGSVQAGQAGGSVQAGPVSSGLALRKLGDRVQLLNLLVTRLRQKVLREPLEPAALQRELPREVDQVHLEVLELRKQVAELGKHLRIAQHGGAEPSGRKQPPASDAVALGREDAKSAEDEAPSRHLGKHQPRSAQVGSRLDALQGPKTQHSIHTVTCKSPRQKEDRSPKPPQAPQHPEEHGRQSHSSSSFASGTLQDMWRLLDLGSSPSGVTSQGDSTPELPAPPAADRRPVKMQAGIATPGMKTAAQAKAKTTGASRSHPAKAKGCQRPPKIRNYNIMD
Chain of UniProt Q9UBY8 (Q9UBY8 whole entry, looked up): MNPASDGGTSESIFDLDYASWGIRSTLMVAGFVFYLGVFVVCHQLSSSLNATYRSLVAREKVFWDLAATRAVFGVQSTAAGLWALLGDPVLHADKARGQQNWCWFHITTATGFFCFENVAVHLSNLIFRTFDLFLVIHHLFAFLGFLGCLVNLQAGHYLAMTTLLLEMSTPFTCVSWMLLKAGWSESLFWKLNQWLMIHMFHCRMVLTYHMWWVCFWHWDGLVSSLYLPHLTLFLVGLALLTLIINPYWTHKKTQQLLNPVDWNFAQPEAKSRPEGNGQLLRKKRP
Chain of UniProt Q69YH5 (Q69YH5 whole entry, looked up): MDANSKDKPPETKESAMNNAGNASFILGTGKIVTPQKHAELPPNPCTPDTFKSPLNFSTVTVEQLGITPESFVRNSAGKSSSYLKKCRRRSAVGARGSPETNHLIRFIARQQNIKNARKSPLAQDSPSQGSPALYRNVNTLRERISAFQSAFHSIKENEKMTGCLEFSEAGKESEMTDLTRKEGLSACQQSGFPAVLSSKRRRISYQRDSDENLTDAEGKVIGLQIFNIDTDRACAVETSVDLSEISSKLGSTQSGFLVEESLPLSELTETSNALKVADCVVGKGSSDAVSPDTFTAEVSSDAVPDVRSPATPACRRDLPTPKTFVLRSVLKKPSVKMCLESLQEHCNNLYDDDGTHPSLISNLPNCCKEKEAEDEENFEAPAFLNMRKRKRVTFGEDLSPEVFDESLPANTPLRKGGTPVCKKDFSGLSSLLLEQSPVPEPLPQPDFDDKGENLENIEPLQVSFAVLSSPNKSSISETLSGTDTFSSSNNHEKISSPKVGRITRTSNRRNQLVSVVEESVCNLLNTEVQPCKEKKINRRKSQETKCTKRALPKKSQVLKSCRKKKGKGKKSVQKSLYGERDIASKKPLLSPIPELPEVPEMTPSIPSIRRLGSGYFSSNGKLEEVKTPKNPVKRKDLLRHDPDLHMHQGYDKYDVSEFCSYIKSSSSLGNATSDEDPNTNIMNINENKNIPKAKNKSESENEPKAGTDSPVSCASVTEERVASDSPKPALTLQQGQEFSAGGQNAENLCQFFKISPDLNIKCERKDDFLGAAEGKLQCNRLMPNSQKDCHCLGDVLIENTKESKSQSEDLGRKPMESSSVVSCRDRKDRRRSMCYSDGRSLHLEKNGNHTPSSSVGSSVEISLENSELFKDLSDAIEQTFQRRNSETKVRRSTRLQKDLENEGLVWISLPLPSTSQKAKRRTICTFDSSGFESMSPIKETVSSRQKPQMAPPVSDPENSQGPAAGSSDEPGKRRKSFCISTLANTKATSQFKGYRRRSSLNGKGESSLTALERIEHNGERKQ
Chain of UniProt Q9Y2V0 (Q9Y2V0 whole entry, looked up): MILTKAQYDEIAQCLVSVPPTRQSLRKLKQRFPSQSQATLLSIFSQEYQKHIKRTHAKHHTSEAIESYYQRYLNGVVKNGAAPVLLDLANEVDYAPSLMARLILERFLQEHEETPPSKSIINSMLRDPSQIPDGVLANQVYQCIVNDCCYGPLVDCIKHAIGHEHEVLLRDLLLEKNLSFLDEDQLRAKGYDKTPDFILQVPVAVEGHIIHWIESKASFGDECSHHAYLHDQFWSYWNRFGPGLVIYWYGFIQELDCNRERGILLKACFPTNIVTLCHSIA
Chain of UniProt Q8WUD6 (Q8WUD6 whole entry, looked up): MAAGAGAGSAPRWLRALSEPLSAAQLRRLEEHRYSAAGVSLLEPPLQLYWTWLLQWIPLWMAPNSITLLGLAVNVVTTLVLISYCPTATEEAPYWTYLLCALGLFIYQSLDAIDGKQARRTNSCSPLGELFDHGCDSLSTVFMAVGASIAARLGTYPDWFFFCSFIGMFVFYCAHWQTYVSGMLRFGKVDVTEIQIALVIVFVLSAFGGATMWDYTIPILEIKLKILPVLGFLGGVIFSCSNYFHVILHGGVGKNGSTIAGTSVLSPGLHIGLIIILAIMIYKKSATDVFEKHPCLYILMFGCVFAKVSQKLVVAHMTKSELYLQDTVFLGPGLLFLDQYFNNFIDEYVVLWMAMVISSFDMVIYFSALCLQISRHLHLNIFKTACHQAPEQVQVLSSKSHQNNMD
Chain of UniProt Q92851 (Q92851 whole entry, looked up): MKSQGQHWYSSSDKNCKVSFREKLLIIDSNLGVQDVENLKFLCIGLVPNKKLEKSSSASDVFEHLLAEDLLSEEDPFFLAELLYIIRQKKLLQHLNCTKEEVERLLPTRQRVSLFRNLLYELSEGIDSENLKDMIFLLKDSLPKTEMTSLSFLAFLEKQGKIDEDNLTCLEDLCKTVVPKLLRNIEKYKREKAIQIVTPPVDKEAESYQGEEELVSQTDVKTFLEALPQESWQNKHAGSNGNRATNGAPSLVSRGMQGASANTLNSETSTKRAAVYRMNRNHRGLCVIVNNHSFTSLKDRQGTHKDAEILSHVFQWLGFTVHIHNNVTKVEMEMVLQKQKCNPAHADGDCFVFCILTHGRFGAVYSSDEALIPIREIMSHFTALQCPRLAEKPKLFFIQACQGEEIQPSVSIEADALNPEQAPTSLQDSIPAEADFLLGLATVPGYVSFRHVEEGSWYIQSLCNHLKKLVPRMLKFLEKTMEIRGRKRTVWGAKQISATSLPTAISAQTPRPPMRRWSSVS
Chain of UniProt P55211 (P55211 whole entry, looked up): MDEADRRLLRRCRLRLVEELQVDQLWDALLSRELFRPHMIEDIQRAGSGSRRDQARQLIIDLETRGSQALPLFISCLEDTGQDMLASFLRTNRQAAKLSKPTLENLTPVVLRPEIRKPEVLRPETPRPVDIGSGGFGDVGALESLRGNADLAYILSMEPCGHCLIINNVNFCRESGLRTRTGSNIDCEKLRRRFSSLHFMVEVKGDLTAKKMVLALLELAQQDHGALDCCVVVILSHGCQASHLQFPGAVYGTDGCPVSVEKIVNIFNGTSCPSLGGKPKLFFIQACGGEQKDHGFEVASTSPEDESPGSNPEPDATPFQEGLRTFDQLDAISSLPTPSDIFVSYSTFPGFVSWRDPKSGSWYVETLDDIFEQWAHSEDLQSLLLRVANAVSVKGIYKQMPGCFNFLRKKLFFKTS
Chain of UniProt Q9NRR8 (Q9NRR8 whole entry, looked up): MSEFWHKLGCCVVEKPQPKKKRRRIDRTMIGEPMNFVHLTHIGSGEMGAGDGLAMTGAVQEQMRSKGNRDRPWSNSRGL

Target	log2 fold change [1]	log2 fold change (volasertib)	log2 fold change (epoxomicin)	log2 fold change [2]	log2 fold change [3]	log2 fold change [4]	log2 fold change (rosiglitazone)	log2 fold change [5]	log2 fold change [6]	log2 fold change (saracatinib)	log2 fold change (sotrastaurin)	log2 fold change (alvocidib)	log2 fold change (Tubastatin A)	log2 fold change [7]	log2 fold change (defactinib)	log2 fold change (rucaparib)	log2 fold change [8]	log2 fold change (encorafenib)	log2 fold change [9]	log2 fold change [10]
CIR1 (UniProt Q86X95)	0	0.049	-0.212	-0.015	0.055	0.142	-0.169	0.234	-0.458	-0.02	-0.039	0.256	0.078	-0.061	0.418	0.102	0.057	0.04	0.207	
C15orf41 (UniProt Q9Y2V0)	-0.04	-0.188	-0.165	-0.023	-0.333 (active)	-0.022		0.019	0.001	0.009	0.042	-0.042	0.011	-0.137	-0.008	0.081	-0.017	0.01	0.079	
CLN3 (UniProt Q13286)	-0.003	0.055	0.09	-0.008		-0.001	-0.002	0.074		0.046		0.107	0.065	0.004	-0.039	0.082	-0.097	-0.053	0.149	-0.038
CCDC57 (UniProt Q2TAC2)	-0.033	0.012	-0.059	0.036		-0.034	0.018				0.059	-0.055	0.026	0.04	0.02	-0.15		0.041	0.007	-0.043
CNOT4 isoform 9 (UniProt O95628)	0.198	-0.006		0.017	-0.095	0.046	-0.022	-0.105	0.072	0.077		0	-0.027	0.187	-0.129	-0.057	-0.021	-0.05	0.038	-0.046
CEBPZOS (UniProt A8MTT3)	0.002	-0.035		0.057	0.013	-0.001	0.101	-0.103	-0.015	0.079			-0.06	0.039	-0.012	0.159	-0.032	-0.038	-0.02	-0.038
CASP9 (UniProt P55211)	-0.083	-0.629 (active)	0.054		0.035	0.048		0.001	-0.188	-0.206	-0.25	-0.136	0.098		-0.165	0.161	-0.051	0.012	-0.035	0.008
CCND3 (UniProt P30281)	-0.085	0.102	0.363 (active)	-0.003	-0.021	-0.022	-0.025	0.063	-0.175	0.03		0.008	0.242	-0.018	-0.037	0.113	-0.067	-0.11	0	
CLN8 (UniProt Q9UBY8)	0.069	0.001		-0.101	0.005	0.145	0.327	0.135	0.191	0.073	0.107	0.061	-0.225	0.022	-0.062	-0.061	-0.292	-0.117	0.05	0.077
CCM2 isoform 2 (UniProt Q9BSQ5)	-0.207	-0.412 (active)	0.102	-0.047	-0.017	-0.01	0.032	-0.012	-0.233	-0.01	0.056	-0.022	0.073	-0.061	-0.107	0.03	0.087	0.118	-0.033	
CASP10 isoform 4 (UniProt Q92851)	-0.091	-0.582 (active)	0.004		0.121	-0.016	-0.093	0.023	-0.331	0.034	-0.138	-0.116	0.127		0.028	0.111	0.04	0.164	-0.039	0.015
CFAP47 (UniProt Q6ZTR5)	0.063	0.065	-0.006			-0.248	0.108	0.23		0.001					-0.063	-0.062	-0.142	-0.173	0.084	
CHPT1 (UniProt Q8WUD6)	-0.324	-0.228	-0.176		-0.042			0.047	-0.79 (active)	-0.066	-0.016	-0.118	-0.08			-0.069	0.034	0.103		0.119
CDCA2 (UniProt Q69YH5)	0.193	0.275	-0.025	0.015	0.152	-0.038			0.205		-0.148	0.008	0.217	-0.152	-0.063	0.011		0.318	-0.03	-0.131
CDC42SE1 (UniProt Q9NRR8)	-0.995 (active)	-2.6 (active)	0.031	0.029		0.05	-0.017	-0.074		0.074	-0.033	-0.019	-0.562 (active)	0.228	-0.041	0.087	0.01	-0.032	0.077	-0.127
COMMD1 (UniProt Q8N668)	-0.029	-0.041	-0.071	-0.063	0.157	0.019	0.016		0.295		-0.038		-0.213	0.119	-0.151	0.15		-0.028	0.092	0.054
CDK4 (UniProt P11802)	0.16	0.071	0.16	-0.018		-0.085	0	0.146		-0.03	-0.028	0.098		0.07	-0.039	0.051	-0.057	-0.008	-0.07	0.117
CDK19 (UniProt Q9BWU1)	0.016	-0.064	-0.114	0.038	-0.1	-0.068		0.003	0.456	0.006	0.035	0.585 (active)	-0.104	-0.209	0.046	0.345	0.03	-0.086	-0.005	0.069
